Source: PubChem (National Center for Advancing Translational Sciences (NCATS))
4-MU autofl – 4-MU region autofluorescence. compound autofluorescence, 340/450 nm, 4-MU equivalents; stronger effect = higher value. AID 589. max dye-equivalent concentration, M. actives 11% (n = 59,000); in the data active = max dye-equivalent concentration above about 10 nM; inconclusive = mostly about 1.1 nM to 9.6 nM
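Compounds in 100 mM Tris, pH 8.0, incubated 15 min at room temperature, then fluorescence read at 340 nm excitation/450 nm emission. Signal converted to 4-MU dye-equivalent concentration using an on-plate six-point 4-MU standard curve.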
HADH2 inhib – inhibitors of human HADH2 dehydrogenase; Q99714; Potency, µM (titrated, usually from 57.1 µM), hits mostly inhibitors; actives 3.4% (n = 73,000); recombinant HADH2, NADH fluorescence, beta-hydroxybutyryl-CoA; also: nearly all actives have a fitted effect of over 60% in size
Target sequence (Q99714 whole entry, looked up, one chain of several): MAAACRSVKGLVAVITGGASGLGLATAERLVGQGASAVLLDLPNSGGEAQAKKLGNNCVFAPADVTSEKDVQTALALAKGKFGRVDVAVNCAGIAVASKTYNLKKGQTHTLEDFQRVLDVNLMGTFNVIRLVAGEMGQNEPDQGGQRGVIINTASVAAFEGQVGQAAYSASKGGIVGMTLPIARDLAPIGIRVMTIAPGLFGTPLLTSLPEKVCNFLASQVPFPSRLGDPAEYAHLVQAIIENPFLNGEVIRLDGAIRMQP
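Activity measured as NADH fluorescence gain (360/450 nm), taken as the change between first and last reads of a 4-min kinetic run. Conditions: pH 9.0 Tris buffer, 20 nM E. coli-expressed His-tagged enzyme, 1 mM NAD+, 90 uM beta-hydroxybutyryl-CoA; 15-min compound preincubation.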
HSD17B inh – HSD17B dehydrogenase inhibition | Q99714 | recombinant HSD17B10, NADH fluorescence kinetic | Potency, µM (titrated, usually from 57.1 µM), usual class: inhibitors | actives 7.6% (n = 75,000) | AID 893;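 also: the protocol describes HADH2 (HSD17B10) and not the HSD17B4 of the title; nearly all actives have a fitted effect of over 70% in size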
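His-tagged E. coli-expressed HADH2 at 20 nM in 100 mM Tris-HCl pH 9.0 with 0.01 % Tween-20, preincubated 15 min with compound at room temperature. Reaction with 1 mM NAD+ and 90 uM beta-hydroxybutyryl coenzyme A; NADH fluorescence (360/450 nm) read kinetically over 4 min, last minus first point.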
A350 autofl – compounds fluorescent in Alexa 350 spectral region | actives 11% (n = 59,000) | max dye-equivalent concentration, M | Compound autofluorescence, 340/450 nm, Alexa 350 dye-equivalents; stronger effect = higher value; in the data active = max dye-equivalent concentration above about 10 nM; inconclusive = mostly about 1.1 nM to 9.6 nM
AID923 – qHTS Assay for Allosteric/Competitive Inhibitors of Caspase-1: Spectroscopic Profiling in AFC Spectral Region; compound fluorescence, AFC spectral region (405/520 nm); Potency, µM (titrated, usually from 57.5 µM), actives largely listed as activators; actives 1.1% (n = 75,000); AID 923, 2007
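Baseline compound fluorescence (AFC region, 405 nm ex/520 nm em) taken from the intercept of kinetic reads with 50 nM caspase-1 and 5 uM Ac-WEHD-AFC; normalized to an on-plate AFC standard curve; compounds titrated up to 57 uM.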
Large screens that a line does not name were inactive. An excerpt weighted towards active compounds, which were near 13% of everything screened. Unless noted, calls follow the shape of the dose curve; as a rule, active = well fitted curve in the direction sought with a large enough effect; inconclusive = small, poorly fitted or top-dose-only effect, or another doubt; inactive = no such curve, though single readings can be large; an effect the other way counts as inactive or inconclusive.

COc1ccc2oc(=O)c(C(=O)N3CCN(c4ccccc4)CC3)cc2c1	4-MU autofl 3.1e-08M, A350 autofl 3.8e-08M
CC(Nc1nc(N2CCN(S(C)(=O)=O)CC2)nc2ccccc12)c1ccccc1 (stereo not given)	4-MU autofl 1.9e-07M, HSD17B inh 25µM, A350 autofl 2.5e-07M
Cc1ccc(C)c(NS(=O)(=O)c2c(C)nn(C)c2C)c1	4-MU autofl 5.1e-08M, A350 autofl 5.6e-08M
O=C(Nc1ccccc1)N1CCCC2(CCN(C(=O)c3cc(C(F)(F)F)cc(C(F)(F)F)c3)CC2)C1	none
COC(=O)[C@H](Cc1ccccc1)NC(=O)C/C=C\[C@@H](C)[C@@H](CO)OC	none (no result: 4-MU autofl, A350 autofl)
O=c1c(-c2cc(F)cc(F)c2)nc2cncnc2n1C1CC1	none
COc1ccc(O[C@H]2C=C[C@@H](c3ccccc3)O[C@H]2COC(=O)CC/C(C)=N\O[C@@H](C)CN2CCCCc3nc(C)c(C)cc32)cc1	none (no result: 4-MU autofl, A350 autofl)
COc1ccc2oc(=O)c(C(=O)N3CCN(c4ccccc4C)CC3)cc2c1	4-MU autofl 2.4e-08M, HSD17B inh inconclusive, A350 autofl 2.6e-08M
C#CCSc1nc(-c2cccs2)ccc1C#N	4-MU autofl 4.5e-08M, HSD17B inh 20µM, A350 autofl 4.1e-08M
O=c1cc(N2CCOCC2)oc2c(-c3ccccc3)cccc12	HSD17B inh inconclusive
COC(=O)CCc1c(C)[nH]c(C(=O)OCc2ccccc2)c1C	4-MU autofl 6.7e-06M, A350 autofl 7.6e-06M (no result: HADH2 inhib, HSD17B inh, AID923)
COC(C(C)/C=C/CC(=O)OCCCc1ccccc1)C1CCCCC1 (stereo not given)	none (no result: 4-MU autofl, A350 autofl)
Cc1nc2cnc(N3CCN(C)CC3)nc2n(C)c1=O	4-MU autofl inconclusive, HSD17B inh 25µM, A350 autofl inconclusive
C#CCOCCCC(=O)O	4-MU autofl inconclusive, A350 autofl inconclusive
Cc1cc(C)n(CCOC(=O)c2sc3ccccc3c2Cl)n1	none
CC(C)(C)S(=O)(=O)c1ccc2nc3c(n2c1)CCCC3	4-MU autofl 2.1e-07M, HADH2 inhib inconclusive, HSD17B inh 32µM, A350 autofl 2.8e-07M
Cn1c(C(C#N)C(=O)c2sc3ccccc3c2Cl)nc2ccccc21 (stereo not given)	4-MU autofl inconclusive, A350 autofl 1.2e-08M
CCC1OC(=O)C[C@H](O)C(C)[C@@H](O[C@@H]2OC(C)C(O)C(N(C)C)C2O)C(CCN2CC(C)CC(C)C2)CC(C)C(=O)/C=C/C(C)=C\[C@@H]1COC1OC(C)C(O)C(OC)C1OC (stereo not given in full)	none (no result: 4-MU autofl, HADH2 inhib, A350 autofl)
CC(C)CN1CCc2nc(-c3ccccc3)c3c(c2CC1)COC(C)C3 (stereo not given)	none (no result: 4-MU autofl, A350 autofl)
COc1cc2cc(C(c3nnnn3C3CCCC3)N(C)C3CCCCC3)c(=O)[nH]c2cc1OC (stereo not given)	4-MU autofl 8.2e-08M, HSD17B inh inconclusive, A350 autofl 6.6e-08M
C[C@@]1(C(NC(=O)Cc2ccccc2)c2ccc(-c3ccccc3)cc2)C[C@H]1C1CCCCC1 (stereo not given in full)	none (no result: 4-MU autofl, A350 autofl)
Cc1cc(C(=O)CSc2nnc(N)s2)c(C)n1CCc1ccc(F)cc1	4-MU autofl 1.4e-08M, A350 autofl 1.7e-08M
c1cnc(N2CCSCC2)nc1	none (no result: 4-MU autofl, A350 autofl)
CCCCCCCCCCCCCCCCCC(=O)NCCc1ccc(O)c(O)c1	none (no result: 4-MU autofl, A350 autofl)
CCCCOC(=O)Nc1nnc(-c2ccccc2OC)s1	HSD17B inh 10µM
COc1cc2cc(C(c3nnnn3C3CCCCC3)N(C)C3CCCCC3)c(=O)[nH]c2cc1OC (stereo not given)	4-MU autofl 4.8e-08M, A350 autofl 4.2e-08M
O=C(Nc1nc(-c2cccs2)cs1)c1cccc(S(=O)(=O)N2CCCCCC2)c1	4-MU autofl 1.4e-08M, HADH2 inhib inconclusive, HSD17B inh inconclusive, A350 autofl 1.3e-08M
CCOC(=O)N1CCN(C(=O)CCn2nc(-c3ccc(Cl)cc3)ccc2=O)CC1	HSD17B inh 25µM
COc1ccccc1-c1nnc(NC(C)=O)s1	HSD17B inh 25µM
CN1CCN(c2ncc3ncc(=O)n(C4CC4)c3n2)CC1	4-MU autofl inconclusive, HSD17B inh inconclusive, A350 autofl inconclusive
COc1ccc2oc(=O)c(C(=O)N3CCN(C45CC6CC(CC(C6)C4)C5)CC3)cc2c1	4-MU autofl 3.4e-08M, A350 autofl 3.1e-08M
COC(=O)CSc1nc(-c2cccs2)ccc1C#N	4-MU autofl 2e-07M, A350 autofl 2.2e-07M (no result: HADH2 inhib, HSD17B inh, AID923)
CCC(=O)N1CCN(c2ccccc2NC(=O)c2cccc(C)c2)CC1	4-MU autofl 3.2e-06M, HADH2 inhib inconclusive, A350 autofl 3.8e-06M
CC1CCC(N2CCN(c3ncccn3)CC2)CC1 (stereo not given)	4-MU autofl 5.3e-07M, A350 autofl 6.4e-07M
Cc1cc(C(=O)CSc2nnc(N)s2)c(C)n1CCc1ccc(Cl)cc1	4-MU autofl inconclusive, HSD17B inh 13µM, A350 autofl inconclusive
CC[C@]1(c2ccccc2)NC(=O)N(C)C1=O	none
Cc1nc2cnc(N3CCN(C)CC3)nc2n(C2CC2)c1=O	HSD17B inh 20µM
COC(=O)C1=C(C)N(Cc2ccccc2)[C@]23O[C@](C(=O)OC)(C(=O)N2C1c1ccccc1)C(C(=O)OC)=C3C(=O)OC (stereo not given in full)	none (no result: 4-MU autofl, A350 autofl)
COc1ccc2c(c1)[n+]([O-])c(/C(C)=N/NC(N)=S)c(C)[n+]2[O-]	4-MU autofl 1.8e-08M, HADH2 inhib inconclusive, A350 autofl 2e-08M
Cc1ccc(/C=N/c2sc3c(c2C#N)CCCCC3)o1	HADH2 inhib 5µM, HSD17B inh 32µM
CC(C)CN1CCC2(CC1)CCN(C(=O)c1cccc(F)c1)CC2	none
O=C1C=C[C@@H](O)[C@@H]2[C@H]3C(=O)N(c4ccc(F)cc4F)C(=O)[C@@H]3CC[C@@H]12	none (no result: 4-MU autofl, A350 autofl)
COc1ccc(-n2c(=O)c(-c3cn(C)c4ccccc34)nc3cncnc32)cc1	none
COc1ccc(CCn2c(C)cc(C(=O)CSc3nnc(N)s3)c2C)cc1	none
Cc1ccc(CSc2nc3c(c(=O)[nH]2)C(c2ccncc2)C2=C(CCCC2=O)N3)cc1 (stereo not given)	4-MU autofl 1e-07M, HSD17B inh 25µM, A350 autofl 8.6e-08M
Cc1noc(C)c1C(=O)N1CCC[C@@]2(CCN(Cc3cc(C(F)(F)F)cc(C(F)(F)F)c3)C2)C1	none
CCC(=O)N1CCN(c2ccc(Cl)cc2NC(=O)c2ccc(Br)o2)CC1	4-MU autofl 1.6e-07M, HSD17B inh 25µM, A350 autofl 1.8e-07M
C=CCn1c(SCc2ccccc2C#N)nnc1-c1cc(Br)ccc1O	4-MU autofl 1.6e-07M, A350 autofl 1.6e-07M
Cc1nn(C)c(C)c1S(=O)(=O)Nc1ccc2c(c1)OCO2	none
Oc1cc(CN2COc3ccccc32)c(O)cc1CNC1CCCCC1	4-MU autofl inconclusive, HADH2 inhib 1.6µM, HSD17B inh 1.6µM, A350 autofl 1.5e-08M
COc1ccc(C(=O)N2CCC[C@@]3(CCN(c4ncccn4)C3)C2)cc1	HSD17B inh inconclusive
COCCCN=C(c1ccco1)n1c(=S)nc(-c2ccco2)n(CCCOC)c1=S	HADH2 inhib 2.5µM, HSD17B inh inconclusive
